Assay [1] in a line: Nuclear factor erythroid 2-related factor 2/antioxidant responsive element (Nrf2/ARE) small molecule agonists: qHTS cell viability counter screen in human keratinocytes (AID 1919968; active means well fitted curve in the direction sought with a large enough effect in the repeat runs; an effect the other way counts as inactive or inconclusive; further: nearly all actives have a fitted effect of over 55% in size). The essentials: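 Fluorescence read-out from CellTiter-Fluor after 1 h at 37 C. Wells held HaCaT-derived ARE-luciferase reporter cells (1,500/well) treated 23 h with DMSO-dissolved compounds. Run in the same wells as the luciferase agonist read.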

Assay [2] is described as follows: Nuclear factor erythroid 2-related factor 2/antioxidant responsive element (Nrf2/ARE) small molecule agonists: luciferase reporter gene qHTS assay in human keratinocytes (AID 1919969). Further: nearly all actives have a fitted effect of over 35% in size. Further: potency means the concentration at half of the fitted maximal effect.
In assay [3] the target is Gonadotropin-releasing hormone receptor (Homo sapiens) (UniProt P30968). The experiment in a line: Human gonadotropin-releasing hormone receptor (GnRHR) small molecule agonists, calcium flux assay in GnRHR-HEK293 cells (AID 1920063). Further: nearly all actives have a fitted effect of over 35% in size. The essentials:
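Calcium-dye fluorescence, Ex/Em=480/540, recorded every 1 sec over 3 min after compound addition to GnRHR-HEK293 cells. Cells had been seeded 18 hours earlier and dye-loaded for 1 hour at 37 C. Fifteen concentrations, triplicates.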
On the technique in general: Calcium flux is commonly read through the fluorescence of an indicator in the cells.

In assay [4] the target is KiSS-1 receptor (Homo sapiens) (UniProt Q969F8). The experiment in a line: Human kisspeptin (KISS1R) small molecule agonists, calcium flux assay in KISS1R-HEK293 cells (AID 1920064; active means well fitted curve in the direction sought with a large enough effect in the repeat runs; an effect the other way counts as inactive or inconclusive). The essentials: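 Calcium flux read-out: kinetic fluorescence at Ex/Em=480/540, 1 s intervals over 3 min, after pin-tool compound addition to dye-loaded KISS1R-HEK293 cells. Fifteen concentrations, triplicates.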
Chain of KiSS-1 receptor (Homo sapiens) (Q969F8 whole entry, looked up): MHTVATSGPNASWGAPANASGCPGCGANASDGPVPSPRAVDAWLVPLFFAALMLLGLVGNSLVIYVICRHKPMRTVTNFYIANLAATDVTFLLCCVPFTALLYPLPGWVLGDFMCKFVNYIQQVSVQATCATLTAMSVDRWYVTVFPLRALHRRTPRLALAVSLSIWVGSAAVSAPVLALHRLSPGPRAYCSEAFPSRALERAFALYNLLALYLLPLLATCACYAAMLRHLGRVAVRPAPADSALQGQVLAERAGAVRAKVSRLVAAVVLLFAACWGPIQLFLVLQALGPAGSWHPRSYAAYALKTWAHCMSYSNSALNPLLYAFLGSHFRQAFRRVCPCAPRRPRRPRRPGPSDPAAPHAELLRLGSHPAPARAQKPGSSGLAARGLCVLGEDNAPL

Assay [5] can be described thus: G protein-coupled receptor (GPCR) small molecule agonists, calcium flux assay: HEK293 wild type cell line counter screen (AID 1920065). The method in brief: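 Agonist mode; 18 h seeding at 37 C, 1 h dye load at 37 C; compounds pinned from DMSO, ATP as positive control; kinetic fluorescence 480/540 nm, 3 min, 1 s reads; 15 concentrations, triplicate.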
Assay [6] is described as follows: p53 small molecule agonists, cell-based qHTS assay with human liver microsomes: qHTS cell viability counter screen (AID 1963579). Further: nearly all actives have a fitted effect of over 45% in size. The method in brief:
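In this multiplexed counter screen, the reporter plates were subsequently treated with CellTiter-Glo so that cell viability, reflected by luminescence, could be recorded for p53RE-bla cells dosed 16 h with compounds under microsomal activation (HLM and NADPH).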

Assay [7] can be described thus: p53 small molecule agonists, cell-based qHTS assay with rat liver microsomes: qHTS cell viability counter screen (AID 1963580). Further: nearly all actives have a fitted effect of over 45% in size. The method in brief: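 After the beta-lactamase ratio was read, CellTiter-Glo was added to the same wells and luminescence measured at 30 min; cells had been treated 16 h at 37 C with compounds, rat liver microsomes and NADPH (0.5 mg/mL final each).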
(In general: qHTS replaces the single test concentration by a dilution series.)

Assay [8] can be described thus: p53 small molecule agonists, cell-based qHTS assay: qHTS cell viability counter screen (AID 1963581). Further: nearly all actives have a fitted effect of over 45% in size. The method in brief:
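Cytotoxicity read-out: ATP-based luminescence (CellTiter-Glo, 30 min RT) measured in the same wells as the p53 reporter assay, HCT-116 p53RE-bla cells, 16 h compound exposure at 37 C.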

The nature of assay [9]: cAMP Responsive Elements (CRE) small molecule agonists, cell-based qHTS assay (AID 1963590). The method in brief:
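Beta-lactamase reporter readout: LiveBLAzer B/G FRET substrate, 2 h at room temperature, added after 3 h compound treatment of CRE-bla HEK 293T cells at 37 C/5% CO2.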

The nature of assay [10]: cAMP Responsive Elements (CRE) small molecule antagonists, cell-based qHTS assay (AID 1963591; active means well fitted inhibition curve with a large enough effect in the signal ratio in the repeat runs, not every such curve was filed as active; the % refers to the signal ratio). The method in brief:
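HEK293T CRE-bla; 18 h preincubation; compound pin-transfer; NKH477 0.25 uM final, 3 h, 37 C; LiveBLAzer FRET substrate 2 h RT.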

The target in assay [11] is Beta-2 adrenergic receptor (Homo sapiens) (UniProt P07550). The experiment in a line: Adrenergic beta2 receptor (ADRB2) small molecule antagonists, cell-based qHTS assay (AID 1963592). Further: series mostly up to about 92 µM; nearly all actives have a fitted effect of over 50% in size. The method in brief:
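Assay format: CHO-ADRB2 cells, 18-20hr seeding at 37C/5% CO2, then compound plus 1nM isoproterenol agonist mix for 0.5hr RT. Homogeneous time-resolved fluorescence cAMP detection after 1hr, expressed as 665/615 nm ratio.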

The target is the same in assay [12]. The experiment in a line: Adrenergic beta2 receptor (ADRB2) small molecule agonists, cell-based qHTS assay (AID 1963593).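 Further: CHO cells stably overexpressing human ADRB2.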 The method in brief: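 CHO cells stably over-expressing ADRB2 were plated overnight at 37C, then dosed with compounds plus a stimulation mix containing 100uM IBMX and 25uM Ro-20-1724 for 0.5hr at room temperature. cAMP was measured by HTRF competition, 1hr.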

Assay [13] has as its target D(2) dopamine receptor (Homo sapiens) (UniProt P14416). The experiment in a line: Dopamine D2 receptor (DRD2) small molecule agonists, cell-based qHTS assay (AID 1963594). Further: nearly all actives have a fitted effect of over 35% in size. The essentials:
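HEK293 cells stably expressing human DRD2, pre-treated with PDE inhibitor Ro20-1724 (0.1 mM final) and compound 10 min at room temperature, then stimulated with NKH477 (200nM […]) for 30 min. cAMP read by HTRF (665/620 nm).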

For assay [14] the target is unchanged. The experiment in a line: Dopamine D2 receptor (DRD2) small molecule antagonists, cell-based qHTS assay (AID 1963595; active means well fitted inhibition curve with a large enough effect in the signal ratio in the repeat runs, with a control signal flat; the % refers to the signal ratio). The method in brief:
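HTRF cAMP read-out at 665 and 620 nm emission (340 nm excitation). Antagonist mode: compounds were tested against 12 nM quinpirole in DRD2-HEK293 cells, with 200 nM NKH477 raising cAMP and 0.1 mM Ro20-1724 blocking its breakdown.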

Assay [15] has as its target 5-hydroxytryptamine receptor 2A (Homo sapiens) (UniProt P28223). The experiment in a line: 5-hydroxytryptamine receptor 2A (HTR2A) small molecule antagonists, cell-based qHTS assay (AID 1963586). Further: nearly all actives have a fitted effect of over 45% in size. The method in brief:
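CHO cells stably expressing human HTR2A were plated for 18 h at 37 C, then loaded with calcium dye for 1 h. Compounds were preincubated 5 min at room temperature before DOI (4 nM solution) was added. Kinetic fluorescence was read for 3 min.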

Assay [16] shares this target. The experiment in a line: 5-hydroxytryptamine receptor 2A (HTR2A) small molecule agonists, cell-based qHTS assay (AID 1963587). Further: nearly all actives have a fitted effect of over 30% in size. The essentials: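 CHO cells stably expressing human HTR2A, plated 18 h, loaded with calcium dye 1 h at 37 C. Agonist mode: compounds added and intracellular calcium fluorescence recorded kinetically for 2 min at 1 sec intervals.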
Assay [17] has as its target Muscarinic acetylcholine receptor M1 (Homo sapiens) (UniProt P11229). The experiment in a line: Cholinergic receptor muscarinic 1 (CHRM1) small molecule antagonists, cell-based qHTS assay (AID 1963588). Further: nearly all actives have a fitted effect of over 40% in size. The essentials: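 Compounds were tested at 15 concentrations in three independent runs. Dye-loaded CHRM1-CHO cells were exposed 5 min at room temperature before stimulation by acetylcholine added at 50nM. Intracellular calcium was read kinetically on FDSS for 3 min.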

The target is the same in assay [18]. The experiment in a line: Cholinergic receptor muscarinic 1 (CHRM1) small molecule agonists, cell-based qHTS assay (AID 1963589). Further: nearly all actives have a fitted effect of over 35% in size. The method in brief:
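Calcium flux read-out: kinetic fluorescence at 1 sec intervals after pin-tool compound addition to dye-loaded CHRM1-CHO cells (human M1). Agonist mode; 15 concentrations tested in triplicate independent runs.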

Several values for one entry are separate records, joined by “and”; a condition that tells them apart may be missing. Equal entries are not always repeated. Results filed as inconclusive are left out. Activity calls are given as the source filed them. Unless noted, the call rests on the fitted dose curve.

Chain of 5-hydroxytryptamine receptor 2A (Homo sapiens) (P28223 whole entry, looked up): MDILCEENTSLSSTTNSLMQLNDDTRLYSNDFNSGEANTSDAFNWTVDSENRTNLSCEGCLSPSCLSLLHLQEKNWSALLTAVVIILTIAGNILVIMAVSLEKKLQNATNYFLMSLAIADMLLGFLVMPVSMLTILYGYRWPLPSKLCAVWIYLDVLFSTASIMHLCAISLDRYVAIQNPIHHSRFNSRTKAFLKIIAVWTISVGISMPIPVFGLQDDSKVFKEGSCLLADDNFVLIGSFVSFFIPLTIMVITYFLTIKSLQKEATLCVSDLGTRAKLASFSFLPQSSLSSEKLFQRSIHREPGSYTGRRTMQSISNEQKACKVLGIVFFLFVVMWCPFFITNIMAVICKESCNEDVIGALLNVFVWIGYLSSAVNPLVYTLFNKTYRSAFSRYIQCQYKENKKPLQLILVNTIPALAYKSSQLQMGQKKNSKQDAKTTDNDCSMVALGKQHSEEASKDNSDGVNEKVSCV
Chain of Beta-2 adrenergic receptor (Homo sapiens) (P07550 whole entry, looked up): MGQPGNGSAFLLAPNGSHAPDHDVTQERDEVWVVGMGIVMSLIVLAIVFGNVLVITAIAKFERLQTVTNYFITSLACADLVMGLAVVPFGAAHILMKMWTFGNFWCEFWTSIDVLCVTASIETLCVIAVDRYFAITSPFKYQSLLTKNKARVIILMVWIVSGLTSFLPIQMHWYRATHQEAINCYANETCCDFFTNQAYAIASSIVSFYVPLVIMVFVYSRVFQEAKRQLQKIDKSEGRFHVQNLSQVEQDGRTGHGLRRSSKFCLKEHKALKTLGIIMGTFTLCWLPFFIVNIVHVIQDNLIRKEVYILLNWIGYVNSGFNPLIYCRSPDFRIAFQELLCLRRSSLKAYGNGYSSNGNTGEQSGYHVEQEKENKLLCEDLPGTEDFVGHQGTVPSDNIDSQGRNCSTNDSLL
Chain of Muscarinic acetylcholine receptor M1 (Homo sapiens) (P11229 whole entry, looked up): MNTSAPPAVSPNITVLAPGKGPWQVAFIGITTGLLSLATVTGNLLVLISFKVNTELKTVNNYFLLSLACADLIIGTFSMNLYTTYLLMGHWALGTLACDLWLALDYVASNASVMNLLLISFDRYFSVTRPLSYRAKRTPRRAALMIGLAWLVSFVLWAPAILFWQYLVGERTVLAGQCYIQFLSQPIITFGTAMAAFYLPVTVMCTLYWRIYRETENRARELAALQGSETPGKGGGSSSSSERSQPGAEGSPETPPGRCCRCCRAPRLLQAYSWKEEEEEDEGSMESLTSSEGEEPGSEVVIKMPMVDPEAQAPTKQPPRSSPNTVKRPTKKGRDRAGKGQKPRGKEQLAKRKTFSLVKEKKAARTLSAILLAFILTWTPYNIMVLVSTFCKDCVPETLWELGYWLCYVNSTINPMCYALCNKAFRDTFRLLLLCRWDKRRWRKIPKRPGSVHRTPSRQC
Chain of Gonadotropin-releasing hormone receptor (Homo sapiens) (P30968 whole entry, looked up): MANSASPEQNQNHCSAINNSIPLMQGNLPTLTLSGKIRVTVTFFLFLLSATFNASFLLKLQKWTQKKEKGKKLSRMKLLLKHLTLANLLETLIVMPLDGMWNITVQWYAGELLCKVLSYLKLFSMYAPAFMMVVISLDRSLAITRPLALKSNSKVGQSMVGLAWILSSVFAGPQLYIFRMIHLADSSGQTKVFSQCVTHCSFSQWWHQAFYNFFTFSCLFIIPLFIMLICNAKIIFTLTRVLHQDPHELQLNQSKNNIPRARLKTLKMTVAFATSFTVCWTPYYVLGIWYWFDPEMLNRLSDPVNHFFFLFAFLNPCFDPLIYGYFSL
Chain of D(2) dopamine receptor (Homo sapiens) (P14416 whole entry, looked up): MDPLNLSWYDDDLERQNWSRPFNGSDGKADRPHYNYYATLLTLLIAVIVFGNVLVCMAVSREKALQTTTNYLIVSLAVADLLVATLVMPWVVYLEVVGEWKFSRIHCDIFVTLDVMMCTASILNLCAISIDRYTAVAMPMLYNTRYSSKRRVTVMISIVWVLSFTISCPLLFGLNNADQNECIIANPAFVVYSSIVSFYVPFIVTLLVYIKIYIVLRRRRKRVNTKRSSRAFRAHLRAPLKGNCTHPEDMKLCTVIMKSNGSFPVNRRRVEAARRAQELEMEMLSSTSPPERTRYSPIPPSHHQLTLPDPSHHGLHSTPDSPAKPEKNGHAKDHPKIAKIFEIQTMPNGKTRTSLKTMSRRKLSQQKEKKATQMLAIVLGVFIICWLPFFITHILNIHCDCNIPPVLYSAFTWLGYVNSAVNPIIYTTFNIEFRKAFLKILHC

On to `c1ccc2[nH]c(-c3cscn3)nc2c1`, for which the Potency result in assay [1], in assay [3], in assay [4], in [5], in assay [6] and in assay [7] was “inactive” in each case. Also, the Potency result in assay [8], in assay [9], in assay [10], in [11], in assay [12] and in [13] was “inactive” in each case. The Potency entry in [14] was “inactive”. In addition, the Potency in assay [2] is 27.3 µM (active) and 6.68 µM (active).
Turning to `CCCCC(CC)C(=O)O` (stereo not given), the Potency result in assay [1], in assay [2], in assay [3], in assay [4], in assay [5] and in [6] was “inactive” throughout. Also, the Potency result in [7], in assay [8], in [15], in assay [16], in assay [17] and in assay [9] was “inactive” in each case. Further, the Potency result in assay [10], in [11], in [12] and in [14] was “inactive” in each case.
For the compound `CCCCCCCCCCCCCCCCO`, the Potency entry in assay [1], in assay [2], in assay [3], in [4], in assay [5] and in assay [6] was “inactive” throughout. Further, the Potency entry in [7], in [8], in assay [15], in [16], in assay [17] and in [18] was “inactive” each time. Moreover, the Potency result in [9], in [10], in assay [11], in assay [12], in assay [13] and in assay [14] was “inactive” throughout.
In the case of `CC(=O)OCC(COC(C)=O)OC(C)=O`, the Potency result in assay [1], in assay [2], in assay [3], in assay [4], in assay [5] and in [6] was “inactive” throughout. Further, the Potency result in [7], in assay [8], in assay [10], in assay [11], in [12] and in [13] was “inactive” each time. Also, the Potency result in [14] is “inactive”.
Take `O=C1NC(=O)C(c2ccccc2)(c2ccccc2)N1`: the Potency entry in assay [1], in [2], in assay [3], in [4], in assay [5] and in assay [6] was “inactive” throughout. In addition, the Potency entry in assay [7], in assay [8], in assay [9], in assay [10], in [12] and in assay [13] was “inactive” in each case. Further, the Potency entry in assay [14] is “inactive”.
Consider `NC(N)=O`, for which the Potency result in assay [1], in assay [2], in [3], in assay [4], in assay [5] and in [6] was “inactive” in each case. Moreover, the Potency result in assay [7], in assay [8], in assay [15], in assay [16], in [17] and in assay [18] was “inactive” in each case. The Potency result in [10], in [11], in [12], in assay [13] and in assay [14] was “inactive” in each case.
For the compound `O=c1oc(=O)c2cc3c(=O)oc(=O)c3cc12`, the Potency entry in assay [1], in assay [2], in assay [3], in assay [4], in [5] and in assay [6] was “inactive” in each case. For the same compound, the Potency entry in [7], in assay [8], in assay [15], in [16], in [17] and in [18] was “inactive” each time. For the same compound, the Potency result in assay [9], in assay [10], in [11] and in [14] was “inactive” in each case.
Consider `CC(C)[C@@H]1CC[C@@H](C)C[C@H]1O`, for which the Potency result in assay [1], in assay [2], in assay [3], in assay [4], in [5] and in [6] was “inactive” each time. Besides, the Potency result in [7], in assay [8], in [15], in assay [16], in assay [17] and in assay [18] was “inactive” in each case. The Potency entry in assay [9], in [10], in assay [11], in assay [12], in assay [13] and in assay [14] was “inactive” in each case.

The values are drawn from PubChem BioAssay (Tox21).
